Assay [1] concerns the target human Peripheral-type Benzodiazepine Receptor (PBR), TSPO (gene 706) (UniProt P30536). Briefly: NVS_MP_hPBR: NovaScreen (NVS) Membrane Protein Assay for human Peripheral-type Benzodiazepine Receptor (PBR) (AID 2283331).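 Further: hits reduce radioligand binding relative to DMSO baseline.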 A digest of the protocol:
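Using human colon-derived membranes, this one-endpoint binding test reads radioligand loss by scintillation after 1 h. Screening started at 25 uM in duplicate, with positive and negative controls on every plate, and actives moved to dose series.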

For assay [2], the target named is human Constitutive Androstane Receptor (CAR), NR1I3 (gene 9970) (UniProt Q14994). Briefly: NVS_NR_hCAR_Antagonist: NovaScreen (NVS) Nuclear Receptor Binding Assay for human Constitutive Androstane Receptor Antagonism (CAR) (AID 2283344). In a few lines: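 Single 25 uM duplicate primary screen, with concentration-series follow-up on actives. Cell-free binding format run in antagonist mode, TR-FRET signal taken 1 h post-dose; activity is signal loss relative to DMSO.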

In assay [3] the target is human Serotonin, 5-Hydroxytryptamine Receptor 3 (5HT3), HTR3A (gene 3359) (UniProt P46098). The experiment in a line: NVS_LGIC_h5HT3: NovaScreen (NVS) Ligand-Gated Ion Channel Assay for human Serotonin, 5-Hydroxytryptamine Receptor 3 (5HT3) (AID 2283325). A digest of the protocol: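 Initially tested at 25 uM in duplicate, then up to 50 uM in concentration-response for actives, compounds competed with a radioligand for HEK293-derived human 5-HT3 receptor. Bound counts were measured by filtration and scintillation at 1 h; loss of signal versus DMSO.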

The target of assay [4] is rat Thyrotropin Releasing Hormone Receptor (TRH), Trhr (gene 25570) (UniProt Q01717). Briefly: NVS_GPCR_rTRH: NovaScreen (NVS) G Protein-Coupled Receptor Assay for rat Thyrotropin Releasing Hormone Receptor (TRH) (AID 2283329).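 Further: hit means lower bound tracer signal versus DMSO baseline.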 A digest of the protocol:
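Test compounds are screened at 25 uM in duplicate against radioligand binding in rat forebrain membranes, with active pairs followed up over a concentration range. Detection uses filter-based radiodetection after a 4 h exposure.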

Assay [5] has as its target bovine Estrogen Receptor (ER), ESR1 (gene 407238) (UniProt P49884). The experiment in a line: NVS_NR_bER: NovaScreen (NVS) Nuclear Receptor Binding Assay for bovine Estrogen Receptor (ER) (AID 2283345).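 Further: actives lower the bound radioligand count which means they displace the ER ligand.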 In a few lines:
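Bovine uterine membranes; tritiated or iodinated radioligand; competitive displacement; 18 h; scintillation read; DMSO negative control; 25 uM duplicates, then concentration series for actives.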

In assay [6] the target is rat Oxytocin Receptor (OXT), Oxtr (gene 25342) (UniProt P70536). The experiment in a line: NVS_GPCR_rOXT: NovaScreen (NVS) G Protein-Coupled Receptor Assay for rat Oxytocin Receptor (OXT) (AID 2283330). In a few lines:
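Binding to rat uterine membrane receptor was followed by scintillation counting of filter-trapped radioligand after 1 h. A 25 uM duplicate single-point screen preceded concentration series with a top of 50 uM. Signal loss was analysed relative to DMSO.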

For assay [7], the system named is guinea pig Histamine Receptor (H2), gene 100729734. The experiment in a line: NVS_GPCR_gH2: NovaScreen (NVS) G Protein-Coupled Receptor Assay for guinea pig Histamine Receptor (H2) (AID 2283342). In a few lines:
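Guinea pig striatal membrane preparation with specific radioligand; bound counts measured by filtration and scintillation 1 h post-dosing, DMSO as baseline. Chemicals passing a 25 uM duplicate screen were titrated to a 50 uM maximum.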

The test system of assay [8] is NCBI gene 100848466. Briefly: NVS_NR_bPR: NovaScreen (NVS) Nuclear Receptor Binding Assay for bovine Progextron Receptor (PR) (AID 2283343).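 Further: actives lower bound radioligand signal below DMSO meaning displacement of the label.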 A digest of the protocol:
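Steps: bovine uterine membranes were dosed with chemical alongside radioligand, incubated 18 hours, then radiodetected by scintillation counting. Initial testing used 25 uM in duplicate; confirmed actives were rerun as concentration series.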

Assay [9] deals with human Androgen Receptor (AR), AR (gene 367) (UniProt P10275). The experiment in a line: NVS_NR_hAR: NovaScreen (NVS) Nuclear Receptor Binding Assay for human Androgen Receptor (AR) (AID 2283332). A digest of the protocol:
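Actives from a duplicate 25 uM single-point screen went on to concentration series. Read-out after 20 h was scintillation counting of displaced radioligand in LnCAP extract, with DMSO as baseline.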

In assay [10] the target is rat Glutamate, NMDA Agonist Site (GluNMDA), Grin1 (gene 24408) (UniProt P35439). Briefly: NVS_LGIC_rGluNMDA_Agonist: NovaScreen (NVS) Ligand-Gated Ion Channel Assay for rat Glutamate, NMDA Agonist Site (GluNMDA) (AID 2283327). A digest of the protocol: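 Radioligand displacement at the agonist site on rat forebrain membrane preparations, read by filter scintillation after 1 h. Chemicals were first run at 25 uM in duplicate; those passing threshold were titrated to a 50 uM maximum.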

Assay [11] addresses Voltage-gated inwardly rectifying potassium channel KCNH2 (Homo sapiens) (UniProt Q12809). Briefly: NVS_IC_hKhERGCh: NovaScreen (NVS) Ion Channel Assay for human Potassium Channel ERG (KhERGCh) (AID 2283333). In a few lines:
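Membranes from CHO cells expressing human ERG; displacement of radioligand measured by filtration and scintillation after 0.75 h. Single-concentration duplicate screen at 25 uM, then concentration-response for actives; DMSO baseline.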

The target of assay [12] is Glutamate receptor ionotropic, kainate 1 (Rattus norvegicus) (UniProt P22756). Briefly: NVS_IC_rKAR: NovaScreen (NVS) Ion Channel Assay for rat Kainic Acid Receptors (KAR) (AID 2283334; active means hit-call score of the fitted dose curve at least 0.9, where 1 is the maximum; inactive means score below 0.9). A digest of the protocol: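 Rat forebrain membrane preparation incubated 1 h with radioligand and test chemical; bound signal read by filtration and scintillation. Single-concentration screen at 25 uM, then concentration series to 50 uM maximum.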

For assay [13], the target named is Small conductance calcium-activated potassium channel protein 1 (Rattus norvegicus) (UniProt P70606). The experiment in a line: NVS_IC_rKCaCh: NovaScreen (NVS) Ion Channel Assay for rat Potassium Channel, Ca2+ Act., VI (KCaCh) (AID 2283336). A digest of the protocol: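 Filter-based scintillation counting of radioligand bound to rat forebrain membrane preparations, measured 1 h after compound addition. Primary screen used 25 uM in duplicate, with concentration-response follow-up; signal decrease relative to DMSO marks activity.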

Assay [14] in a line: NVS_IC_rCaBTZCHL: NovaScreen (NVS) Ion Channel Assay for Calcium Channel, Type L, Benzothiazepine Site (CaBTZCHL) (AID 2283337). A digest of the protocol:
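Rat cortical membrane preparation incubated 1.5 h with compound and benzothiazepine-site radioligand; loss of filter-bound counts versus DMSO marks displacement. Initial duplicate testing at 25 uM, actives followed up in concentration series.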

The target in assay [15] is rat Gamma-Aminobutyric Acid Type A Receptor BDZ, alpha 6 site (GABARa6), Gabra6 (gene 29708) (UniProt P30191). Briefly: NVS_LGIC_rGABARa6: NovaScreen (NVS) Ligand-Gated Ion Channel Assay for rat Gamma-Aminobutyric Acid Type A Receptor BDZ, alpha 6 site (GABARa6) (AID 2283339). In a few lines: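 Actives from a 25 uM duplicate screen were retested in concentration series (max 50 uM). Specific radioligand displacement from rat cerebellar membranes was counted by filter-based scintillation at 1 h; DMSO served as baseline.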

The target in assay [16] is rat Glutamate, MK-801 Agonist Site (GluNMDA_MK801), Grin1 (gene 24408) (UniProt P35439). The experiment in a line: NVS_LGIC_rGluNMDA_MK801_Agonist: NovaScreen (NVS) Ligand-Gated Ion Channel Assay for rat Glutamate, MK-801 Agonist Site (GluNMDA_MK801) (AID 2283340). A digest of the protocol:
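Rat forebrain membrane preparation; MK-801-site radioligand binding read by filtration and scintillation after 1.5 h. Single-point 25 uM duplicate screen, followed by singleton concentration series to 50 uM max; DMSO baseline.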

Several values for one entry are separate records, joined by “and”; a condition that tells them apart may be missing. Equal entries are not always repeated. Records with an inconclusive call do not appear. More than one record can exist for a structure, and the calls need not agree. Activity calls are given as the source filed them. How the source made its calls, unless noted: active means hit-call score of the fitted dose curve at least 0.9, where 1 is the maximum; inconclusive means response in the unintended direction; inactive means score below 0.9.

The values below come from PubChem BioAssay (EPA / NIEHS).

For orientation: AC50 means the concentration at which the activity in the assay is half-maximal.

Sequence of human Peripheral-type Benzodiazepine Receptor (PBR), TSPO (gene 706) (P30536 whole entry, looked up): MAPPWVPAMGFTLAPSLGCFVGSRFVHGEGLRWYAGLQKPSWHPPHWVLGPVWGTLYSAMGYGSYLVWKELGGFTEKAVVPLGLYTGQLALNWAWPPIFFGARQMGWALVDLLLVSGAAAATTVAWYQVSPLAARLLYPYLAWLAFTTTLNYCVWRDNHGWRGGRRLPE
Sequence of bovine Estrogen Receptor (ER), ESR1 (gene 407238) (P49884 whole entry, looked up): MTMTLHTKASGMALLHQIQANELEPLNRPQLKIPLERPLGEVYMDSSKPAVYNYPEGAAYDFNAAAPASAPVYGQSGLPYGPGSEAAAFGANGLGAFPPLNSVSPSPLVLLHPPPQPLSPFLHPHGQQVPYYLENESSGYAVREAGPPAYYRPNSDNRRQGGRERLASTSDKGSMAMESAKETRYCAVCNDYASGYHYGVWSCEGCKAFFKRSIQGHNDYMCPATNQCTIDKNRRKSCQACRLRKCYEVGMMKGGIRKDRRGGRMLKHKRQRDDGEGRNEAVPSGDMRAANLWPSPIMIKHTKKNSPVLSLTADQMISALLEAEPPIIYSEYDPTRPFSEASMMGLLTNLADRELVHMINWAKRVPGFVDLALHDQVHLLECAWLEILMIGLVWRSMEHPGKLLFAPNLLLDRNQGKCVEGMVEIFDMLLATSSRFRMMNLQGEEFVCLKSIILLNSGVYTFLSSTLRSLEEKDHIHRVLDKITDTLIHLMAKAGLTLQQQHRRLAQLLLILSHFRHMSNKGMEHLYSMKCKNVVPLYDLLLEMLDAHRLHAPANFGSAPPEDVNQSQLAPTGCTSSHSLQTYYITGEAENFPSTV
Sequence of human Androgen Receptor (AR), AR (gene 367) (P10275 whole entry, looked up): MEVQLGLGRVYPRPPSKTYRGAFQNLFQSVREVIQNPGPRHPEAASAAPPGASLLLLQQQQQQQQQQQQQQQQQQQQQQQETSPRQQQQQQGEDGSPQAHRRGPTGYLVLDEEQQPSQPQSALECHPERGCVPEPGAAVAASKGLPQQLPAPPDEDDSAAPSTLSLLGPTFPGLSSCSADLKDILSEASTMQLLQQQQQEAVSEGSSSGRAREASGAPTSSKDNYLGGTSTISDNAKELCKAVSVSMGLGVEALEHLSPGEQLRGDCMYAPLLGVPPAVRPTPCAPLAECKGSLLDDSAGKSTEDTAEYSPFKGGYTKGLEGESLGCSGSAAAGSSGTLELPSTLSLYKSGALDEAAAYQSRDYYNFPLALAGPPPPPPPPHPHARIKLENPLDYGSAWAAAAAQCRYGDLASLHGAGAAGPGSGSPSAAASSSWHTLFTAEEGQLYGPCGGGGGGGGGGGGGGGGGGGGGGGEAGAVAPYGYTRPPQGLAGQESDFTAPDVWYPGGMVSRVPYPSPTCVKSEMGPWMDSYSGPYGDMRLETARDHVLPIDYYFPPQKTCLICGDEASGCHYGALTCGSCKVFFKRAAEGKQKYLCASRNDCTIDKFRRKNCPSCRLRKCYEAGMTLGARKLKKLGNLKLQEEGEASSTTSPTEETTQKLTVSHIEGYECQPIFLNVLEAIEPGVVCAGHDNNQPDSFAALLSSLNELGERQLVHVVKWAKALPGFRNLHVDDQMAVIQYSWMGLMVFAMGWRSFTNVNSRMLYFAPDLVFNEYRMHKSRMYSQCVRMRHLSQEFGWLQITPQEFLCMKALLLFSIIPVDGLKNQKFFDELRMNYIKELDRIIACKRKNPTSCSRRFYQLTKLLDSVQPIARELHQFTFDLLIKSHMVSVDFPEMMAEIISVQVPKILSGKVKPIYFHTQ
Sequence of rat Thyrotropin Releasing Hormone Receptor (TRH), Trhr (gene 25570) (Q01717 whole entry, looked up): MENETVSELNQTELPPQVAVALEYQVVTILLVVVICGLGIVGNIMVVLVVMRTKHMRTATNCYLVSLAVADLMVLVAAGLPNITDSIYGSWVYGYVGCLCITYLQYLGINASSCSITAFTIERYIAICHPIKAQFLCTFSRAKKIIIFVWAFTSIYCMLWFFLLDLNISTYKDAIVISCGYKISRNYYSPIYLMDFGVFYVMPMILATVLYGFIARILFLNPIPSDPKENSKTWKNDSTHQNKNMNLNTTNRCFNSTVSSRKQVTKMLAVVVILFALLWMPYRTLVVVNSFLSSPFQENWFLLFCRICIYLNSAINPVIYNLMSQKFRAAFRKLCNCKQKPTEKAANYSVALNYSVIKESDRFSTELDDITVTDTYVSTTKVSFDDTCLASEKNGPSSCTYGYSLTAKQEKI
Sequence of rat Gamma-Aminobutyric Acid Type A Receptor BDZ, alpha 6 site (GABARa6), Gabra6 (gene 29708) (P30191 whole entry, looked up): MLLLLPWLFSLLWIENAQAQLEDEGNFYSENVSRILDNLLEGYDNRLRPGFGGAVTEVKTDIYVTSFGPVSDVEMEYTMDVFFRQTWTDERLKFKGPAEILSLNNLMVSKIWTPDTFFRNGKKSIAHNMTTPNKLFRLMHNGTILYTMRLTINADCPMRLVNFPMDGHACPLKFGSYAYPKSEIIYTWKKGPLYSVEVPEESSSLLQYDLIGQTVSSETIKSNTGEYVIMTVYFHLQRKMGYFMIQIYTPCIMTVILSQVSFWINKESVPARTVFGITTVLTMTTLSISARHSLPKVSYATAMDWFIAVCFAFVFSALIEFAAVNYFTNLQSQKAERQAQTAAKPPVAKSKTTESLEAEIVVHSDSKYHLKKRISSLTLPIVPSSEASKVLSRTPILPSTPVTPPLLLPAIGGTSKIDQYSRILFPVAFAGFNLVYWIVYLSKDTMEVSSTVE
Sequence of human Serotonin, 5-Hydroxytryptamine Receptor 3 (5HT3), HTR3A (gene 3359) (P46098 whole entry, looked up): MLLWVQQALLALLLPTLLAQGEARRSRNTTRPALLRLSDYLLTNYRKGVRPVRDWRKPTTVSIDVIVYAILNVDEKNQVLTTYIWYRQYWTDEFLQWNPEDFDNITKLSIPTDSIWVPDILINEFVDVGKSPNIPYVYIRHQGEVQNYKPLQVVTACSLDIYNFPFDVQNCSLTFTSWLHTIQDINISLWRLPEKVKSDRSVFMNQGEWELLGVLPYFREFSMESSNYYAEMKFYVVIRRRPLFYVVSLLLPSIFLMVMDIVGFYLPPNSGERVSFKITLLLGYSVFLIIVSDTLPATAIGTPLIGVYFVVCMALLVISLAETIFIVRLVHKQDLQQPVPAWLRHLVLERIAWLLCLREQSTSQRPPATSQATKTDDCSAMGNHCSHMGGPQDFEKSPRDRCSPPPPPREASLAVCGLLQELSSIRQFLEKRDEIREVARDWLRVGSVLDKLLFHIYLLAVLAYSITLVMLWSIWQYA
Sequence of Small conductance calcium-activated potassium channel protein 1 (Rattus norvegicus) (P70606 whole entry, looked up): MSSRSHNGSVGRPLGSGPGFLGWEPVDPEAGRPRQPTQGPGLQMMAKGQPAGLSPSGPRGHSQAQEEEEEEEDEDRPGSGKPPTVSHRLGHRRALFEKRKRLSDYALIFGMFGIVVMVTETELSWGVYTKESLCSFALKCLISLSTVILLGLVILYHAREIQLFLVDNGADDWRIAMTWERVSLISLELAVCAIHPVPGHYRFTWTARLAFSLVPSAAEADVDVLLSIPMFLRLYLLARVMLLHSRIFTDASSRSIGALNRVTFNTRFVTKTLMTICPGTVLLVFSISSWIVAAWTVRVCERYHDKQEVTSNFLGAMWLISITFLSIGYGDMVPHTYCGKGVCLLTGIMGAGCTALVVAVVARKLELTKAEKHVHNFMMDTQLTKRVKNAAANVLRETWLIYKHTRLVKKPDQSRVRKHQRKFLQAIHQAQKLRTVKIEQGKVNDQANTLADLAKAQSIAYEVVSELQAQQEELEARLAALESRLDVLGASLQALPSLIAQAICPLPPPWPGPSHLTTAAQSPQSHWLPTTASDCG
Sequence of human Constitutive Androstane Receptor (CAR), NR1I3 (gene 9970) (Q14994 whole entry, looked up): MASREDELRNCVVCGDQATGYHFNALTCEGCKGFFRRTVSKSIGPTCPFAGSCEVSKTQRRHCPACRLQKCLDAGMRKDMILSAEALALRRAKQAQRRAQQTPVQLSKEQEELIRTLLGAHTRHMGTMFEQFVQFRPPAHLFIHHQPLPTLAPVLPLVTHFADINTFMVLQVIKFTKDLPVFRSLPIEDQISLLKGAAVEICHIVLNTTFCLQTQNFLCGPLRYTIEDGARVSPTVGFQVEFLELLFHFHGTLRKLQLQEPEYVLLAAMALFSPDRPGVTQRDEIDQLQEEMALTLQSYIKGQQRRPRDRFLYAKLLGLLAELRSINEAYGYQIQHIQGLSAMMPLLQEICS
Sequence of Glutamate receptor ionotropic, kainate 1 (Rattus norvegicus) (P22756 whole entry, looked up): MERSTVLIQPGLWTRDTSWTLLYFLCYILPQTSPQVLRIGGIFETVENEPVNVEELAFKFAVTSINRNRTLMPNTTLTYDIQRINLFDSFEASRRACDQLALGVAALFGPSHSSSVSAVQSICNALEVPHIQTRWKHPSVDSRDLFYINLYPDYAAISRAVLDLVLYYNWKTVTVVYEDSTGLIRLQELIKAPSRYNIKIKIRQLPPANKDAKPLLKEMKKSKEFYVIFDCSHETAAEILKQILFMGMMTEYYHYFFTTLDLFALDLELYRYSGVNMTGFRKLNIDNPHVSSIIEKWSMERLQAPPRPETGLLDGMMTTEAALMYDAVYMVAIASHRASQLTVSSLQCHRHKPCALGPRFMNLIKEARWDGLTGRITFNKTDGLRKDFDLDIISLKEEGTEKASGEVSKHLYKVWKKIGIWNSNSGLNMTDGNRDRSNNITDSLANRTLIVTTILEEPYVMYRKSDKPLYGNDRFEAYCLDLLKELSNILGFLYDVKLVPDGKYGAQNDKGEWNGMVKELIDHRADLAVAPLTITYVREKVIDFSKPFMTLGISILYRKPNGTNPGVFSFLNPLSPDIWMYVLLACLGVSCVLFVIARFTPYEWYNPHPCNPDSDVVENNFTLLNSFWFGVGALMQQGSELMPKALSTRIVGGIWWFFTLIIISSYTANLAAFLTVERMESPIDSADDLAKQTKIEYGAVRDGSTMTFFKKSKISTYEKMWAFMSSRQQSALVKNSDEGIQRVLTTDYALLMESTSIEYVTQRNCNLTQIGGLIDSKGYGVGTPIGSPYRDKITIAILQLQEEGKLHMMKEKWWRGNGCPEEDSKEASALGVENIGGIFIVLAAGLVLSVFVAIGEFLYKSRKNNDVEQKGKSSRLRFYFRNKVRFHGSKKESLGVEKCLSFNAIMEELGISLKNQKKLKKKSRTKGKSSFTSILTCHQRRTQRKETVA

`CCC(C)(CC)c1cc(NC(=O)c2c(OC)cccc2OC)on1`: the outcome in assay [1] and in assay [2] was inactive.
Take `CCCCCCCCCc1ccc(O)cc1`: the result in assay [3], in [4], in assay [2] and in assay [5] was inactive.
Regarding `Clc1ccc(Cl)cc1`, the call in assay [3] and in assay [6] was inactive.
In the case of `Cc1ccc(O)c(C)c1`, in [1], the call was inactive.
Regarding `C[C@]12CCC(=O)C=C1CC[C@@H]1[C@@H]2CC[C@@]2(C)[C@H]1CC[C@]2(C)O`, the call in assay [4], in assay [7] and in [5] was inactive. For the same compound, the AC50 in [8] was 0.149 µM (active).
With `CCOC(=O)C(O)(c1ccc(Cl)cc1)c1ccc(Cl)cc1`, in assay [9], the AC50 is 6.91 µM (active).
Consider `OCC(O)CO`, for which the outcome in [4] was inactive.
Take `CCC(=O)O[C@H]1CC[C@H]2[C@@H]3CCC4=CC(=O)CC[C@]4(C)[C@H]3CC[C@]12C`: the AC50 in [9] is 26.8 nM (active) and 48 nM (active). Moreover, the outcome in assay [5] was inactive.
Regarding `Cc1ccccc1CO[C@@H]1C[C@@]2(C(C)C)CC[C@]1(C)O2`, in assay [1], the AC50 was 8.27 µM (active).
As to `CCC(C)(c1ccc(O)cc1)c1ccc(O)cc1`, the AC50 in assay [10] was 16.4 µM (active); in assay [1], 9.64 µM (active) and 2.96 µM (active) and 14.1 µM (active); in assay [8] it was 8.47 µM (active); in assay [5], 341 nM (active) [middle of 4 runs]. Moreover, the call in [7] and in assay [5] was inactive.
Regarding `Sc1ccccc1`, in assay [4], the call was inactive.
For the compound `CCSC(=O)N(CC)C1CCCCC1`, the outcome in assay [10] and in assay [1] was inactive.
`Oc1ccc(Cl)cc1Cl`: in assay [11], the outcome was inactive.
With `COS(=O)(=O)OC`, the compound was called inactive in assay [12].
Turning to `c1ccc(-c2ccccc2)cc1`, the outcome in assay [13] was inactive.
For the compound `COc1ccc(O)c(C(C)(C)C)c1`, in assay [13], the outcome was inactive.
As to `CC1=C2C[C@H]3[C@@H](CC=C4C[C@@H](O)CC[C@@]43C)[C@@H]2CC[C@]12O[C@@H]1C[C@H](C)CN[C@H]1[C@H]2C`, the outcome in [14] was inactive.
Turning to `O=S(=O)(O)C(F)(F)C(F)(F)C(F)(F)C(F)(F)C(F)(F)C(F)(F)F`, the compound was called inactive in assay [15].
As for `Cc1cc2c3c(c1)C(c1ccccc1)=N[C@@H](NC(=O)c1ccncc1)C(=O)N3CC2`, the outcome in assay [15] was inactive.
Take `O=NN(c1ccccc1)c1ccccc1`: the call in [16] was inactive.
